Drawing on PubChem BioAssay AID777 (Sanford-Burnham Center for Chemical Genomics, 2007), this text covers inhibition for 99 compounds.

Hit rate of the full screen: of about 96,000 compounds, about 19,000 (20%) were called active. These entries were drawn from the full list. A number with no mark means an inactive call.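 The calls were made as follows: active = blocking of liver enzyme CYP2C9 beyond about 50% at 5 µM (limit read from the data); inactive = the rest.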

The term inhibition denotes the relative decrease from the control value, in per cent.

This experiment deals with Cytochrome P450 2C9 (Homo sapiens) (UniProt P11712). Briefly: blockers of cytochrome P450 2C9 activity – biochemical, luminescence, ADME assay, primary screen (AID 777). As to conditions: CYP2C9 Supersomes, luciferin-H conversion, at 5 µM, stronger effect = higher value.
Chain of Cytochrome P450 2C9 (Homo sapiens) (P11712 whole entry, looked up): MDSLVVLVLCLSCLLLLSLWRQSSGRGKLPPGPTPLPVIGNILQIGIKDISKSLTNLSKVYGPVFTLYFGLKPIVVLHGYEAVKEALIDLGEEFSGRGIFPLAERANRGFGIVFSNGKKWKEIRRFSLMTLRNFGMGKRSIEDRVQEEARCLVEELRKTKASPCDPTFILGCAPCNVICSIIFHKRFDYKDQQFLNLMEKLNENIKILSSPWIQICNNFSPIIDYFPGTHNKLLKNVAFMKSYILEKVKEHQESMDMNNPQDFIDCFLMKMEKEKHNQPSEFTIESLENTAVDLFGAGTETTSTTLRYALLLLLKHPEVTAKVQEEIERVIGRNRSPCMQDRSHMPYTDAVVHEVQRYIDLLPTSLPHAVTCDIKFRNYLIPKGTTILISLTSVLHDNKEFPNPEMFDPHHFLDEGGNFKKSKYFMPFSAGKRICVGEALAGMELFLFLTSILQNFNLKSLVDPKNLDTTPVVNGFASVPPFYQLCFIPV
As for `O=C(CN1C(=O)C2C3C=CC(C3)C2C1=O)NCC1COc2ccccc2O1` (centres undefined), the inhibition is -1.1%.
The value for `COC(=O)c1ccccc1NC(=O)c1cncc(Br)c1` was -3.1%.
The value for `C/C(=C(\C#N)C(=O)NCCCN1CCOCC1)N(C)C` was -16.4%; that for `CN(CC#CCC(c1ccccc1)c1ccccc1)C(C)(C)C` was 25.6%.
Regarding `COc1cccc(-c2cc(C(=O)N/N=C/c3ccc(OC)c(COC(C)=O)c3)c3ccccc3n2)c1`, the inhibition is 84.3% (active).
As for `CCOC(=O)c1c(-c2cccc(C)c2)csc1NC(=O)c1c(-c2ccccc2)noc1C`, the figure is 26.8%.
The value for `COc1cc(C(=S)N2CCOCC2)cc(OC)c1OC(=O)c1cc([N+](=O)[O-])cc([N+](=O)[O-])c1` was -5%; that for `CC(C)c1ccc(C(=O)NCCCc2ccccc2)cc1` was 37.2%.
As for `CC1(C)C2CCC1(C)C(OC(=O)CCn1ccnc1)C2` (centres undefined), the figure is 95.6% (active).
Regarding `CCCCOCCCNC(=O)c1ccccc1OCC`, the inhibition was -187%.
The value for `c1cc(-c2nn[nH]n2)ccc1CN1CCCCC1` was -10.5%; that for `O=c1[nH]n(-c2cccc(Cl)c2)c2ncccc12` was -10.7%; that for `CC(C)Oc1ccc(C(=O)Nc2cc(=O)n(C)c(=O)n2C)cc1` was 10.6%.
As for `O=C(COc1ccc2oc3c(c2c1)CCCC3)Nc1ccccn1`, the inhibition is 2.1%.
Regarding `O=C(NCCOc1ccccc1)c1ccccc1`, the inhibition is -2.4%.
The value for `COc1cc(CC(=O)NCc2cccs2)cc(OC)c1OC` was -31%; that for `Cc1nc(SC(C)C)[nH]c(=O)c1Cc1ccccc1` was 26%; that for `CCOc1ccc(Cn2nnc(C(=O)NCc3ccccc3)c2N)cc1` was -2.2%.
As for `CC1CC(C)CN(CC(=O)Nc2ccc(S(N)(=O)=O)cc2)C1` (centres undefined), the figure is 15.7%.
For the compound `O=C(CCCN1C(=O)CCC1=O)Nc1ccc(Cl)c(C(F)(F)F)c1`, the inhibition is -25.8%.
The value for `CSc1ccc(S(=O)(=O)NC2CCCCC2)cc1` was 17.8%; that for `Cc1c(Nc2cc(N3CCCC(C)C3)c3nonc3c2[N+](=O)[O-])c(=O)n(-c2ccccc2)n1C` (centres undefined) was 41.4%.
The value for `Cc1cccc(COc2ccccc2/C=N/Nc2ccc([N+](=O)[O-])cc2)c1` was 43.5%; that for `CC(c1nnc(SCC(=O)Nc2sccc2C#N)n1-c1ccc(Cl)cc1)N(C)C` (centres undefined) was 50.8% (active); that for `COc1ccc(C(=O)c2c(C)oc3cc([N+](=O)[O-])c(O)c([N+](=O)[O-])c23)cc1` was 79.8% (active).
On to `COc1ccc(C(=O)Cc2cnn(-c3ccccc3)c2)c(O)c1`, for which the inhibition was 5%.
Take `Cc1cc(NC(=O)c2cc(-c3cccs3)on2)nn1Cc1ccc(Cl)cc1`: the inhibition is -17.2%.
Consider `O=C(Nc1nccs1)C1CCCN1S(=O)(=O)c1cccc2cccnc12` (centres undefined), for which the inhibition is 53.9% (active).
The value for `C[C@H](NC(=O)OC(C)(C)C)c1nnc(SCC(=O)Nc2ccc(Br)cc2)o1` was 50.7% (active); that for `CC(=O)Nc1ccc(S(=O)(=O)Nc2nc3n(n2)C(c2ccccc2)CC(=O)N3)cc1` (centres undefined) was -3.6%; that for `O=C(Cn1c(-c2ccccn2)nc2ccccc21)NCCN1CCOCC1` was -10.5%.
The value for `CCn1c2ccccc2c2cc(NC(=S)N3CCOCC3)ccc21` was -46.3%.
In the case of `COC(=O)Nc1ccc(S(=O)(=O)N2CCN(CCN3C(=O)C4C5C=CC(C5)C4C3=O)CC2)cc1` (centres undefined), the inhibition was 19.6%.
As for `O=C(COC(=O)c1ccccc1NC(=O)c1ccco1)Nc1ccc2c(c1)OC(F)(F)O2`, the figure is 76.1% (active).
For `Cc1nn(C(=O)c2ccoc2C)c(N)c1-c1ccccc1`, the inhibition is 26.4%.
`COCCCNCC(=O)Nc1sc(C)c(C)c1C(=O)OC`: the inhibition was 39.5%.
In the case of `CN1C(=O)c2ccccc2C(C(=O)NCCCN2CCCC2)C1c1c[nH]c2ccccc12` (centres undefined), the inhibition is 4.5%.
As for `O=C(CN1CCN(S(=O)(=O)c2ccc(F)cc2)CC1)Nc1ccccc1F`, the figure is 40.4%.
As for `O=C(Nc1ccccc1)N(Cc1cccnc1)Cc1ccco1`, the figure is 35.5%; as for `COc1cc(NS(=O)(=O)c2ccc(N/C=C(\C=O)c3nc4cc(Cl)ccc4o3)cc2)nc(OC)n1`, 39.2%; as for `CCNC(=S)Nc1cccc(Cl)c1C`, 16%.
As for `CC(=O)N1CCN(c2cccc(C)c2C)CC1`, the figure is -8.6%; as for `CC(C)C[C@H](NC(=O)NCCc1ccc(Cl)cc1)C(=O)O`, 59.9% (active); as for `COc1ccc(CN2CCCCC2C)cc1OC` (centres undefined), -9.7%.
For the compound `Cc1noc(COc2ccccc2OCC(O)CNC(C)(C)C)n1` (centres undefined), the inhibition is 26.1%.
In the case of `C=C(C)CSc1nnc(-c2ccc(C)cc2)n1N`, the inhibition was 1.1%.
The value for `CCOc1ccc(S(=O)(=O)NCCSc2ccccc2)cc1` was 75.7% (active); that for `Cc1nn2c3ccccc3nc2n(C)c1=O` was -5.7%.
The value for `CC1CCCC(C)N1C(=O)CN1CCN(c2nc(-c3ccc(F)cc3)cs2)CC1` (centres undefined) was 1.8%.
As for `CC(=O)NS(=O)(=O)c1ccccc1`, the figure is 0.2%; as for `COC(=O)c1ccc(NC(=O)Nc2ccc(C)cc2)cc1`, 34.6%.
`Cc1ccc(C)n1-c1ccncc1`: the inhibition is 40.5%.
As for `Cc1cccc(N2CCN(C(c3ccccc3)c3nnnn3CC3CCCO3)CC2)c1C` (centres undefined), the figure is 37.3%; as for `Cc1[nH]n(-c2cccc(Cl)c2)c(=O)c1-c1ccc(Cl)cc1`, -1%.
The value for `CCOc1ccc(CN2CCCN(C)CC2)cc1` was -7.8%.
For the compound `O=C(CCCn1c(SCC(=O)c2ccc(F)cc2)nc2ccccc2c1=O)NCc1ccco1`, the inhibition is 95% (active).
Turning to `C=CCn1c(SCc2nnc(-c3ccccc3)o2)nnc1C(O)c1ccccc1` (centres undefined), the inhibition was 59% (active).
`Cc1ccc(OCC(O)CN2CCN(CC(O)COc3ccc(C)cc3Cl)CC2)c(Cl)c1` (centres undefined): the inhibition was -10.1%.
In the case of `CCCN(c1ccc(C(C)C)cc1)S(=O)(=O)c1c(C)[nH]c(=O)[nH]c1=O`, the inhibition was 21.6%.
The value for `Cc1c(CCO)c(=O)[nH]n1C(=O)c1c(F)cccc1F` was -4.2%.
On to `NC(=O)CSC1=Nc2ccccc2C2=NC(CCC(=O)NCc3ccc(F)cc3)C(=O)N12` (centres undefined), for which the inhibition is 16.8%.
The value for `O=C(NC1CCCCC1)N1CCc2[nH]c3ccccc3c2C1` was 27.9%; that for `CCOC(=O)N1CCN(C(=O)C2CC(c3ccc(F)cc3)=NO2)CC1` (centres undefined) was 8.8%.
The value for `O=C(Cn1nnc2ccccc2c1=O)Nc1cc(C(F)(F)F)ccc1N1CCOCC1` was 60.7% (active); that for `COc1ccccc1-c1nnc(SCC(=O)Nc2ccccc2)o1` was -62.2%; that for `COC(=O)[C@H](CCSC)NC(=O)Nc1ccc(OC)cc1` was 7.5%.
The value for `COc1ccccc1N1CC(C(=O)Nc2ccc(S(=O)(=O)N3CCOCC3)cc2)CC1=O` (centres undefined) was 8.1%; that for `N#Cc1c(NC(=O)CSc2nc3ccccc3c(=O)n2Cc2ccco2)sc2c1CCCC2` was 3.9%.
In the case of `N#Cc1nc(-c2ccc(OCc3ccccc3)cc2)oc1NCCCN1CCOCC1`, the inhibition is 41%.
As for `CCCC(=O)N1c2ccccc2NC2=C(C(=O)CCC2)C1c1ccc(F)cc1` (centres undefined), the figure is 8.5%; as for `COc1ccc(OC)c(Nc2nc(-c3ccc(O)c(O)c3)cs2)c1`, 24.3%.
With `CCOC(=O)c1c(N)c(C#N)nn1-c1ccccc1C(=O)OC`, the inhibition is -2.3%.
The value for `COC(=O)c1sccc1NC(=O)c1csc2c1CCCC2` was 13.7%.
As for `C=CCn1c(COc2ccccc2F)nnc1SCC(=O)N1CC(=O)Nc2ccccc21`, the figure is 12.5%; as for `C=CCn1c(SCc2c(C(=O)OC)sc(N)c2C(=O)OC)nnc1-c1ccc(Cl)cc1`, 79% (active); as for `Cc1ccccc1CN1CCN(C(=O)c2cccc(F)c2)CC1`, 85.6% (active).
As for `CCOC(=O)c1sc(=S)n2c1[nH]c(=O)c1ccc(C(=O)OC)cc12`, the figure is 42.1%.
Take `COC(=O)c1ccc(OC(=O)c2nn(C)cc2Cl)c(OC)c1`: the inhibition was 58.9% (active).
As for `COc1ccccc1CNC(=O)CCCNS(=O)(=O)c1cccc2nsnc12`, the figure is -32.2%.
The value for `O=C(CN1CCOCC1)Nc1c(-c2ccccc2)c2cc(Br)ccc2[nH]c1=O` was -15.8%.
As to `O=C(Nc1ccccc1)c1ccc2c(c1)OCO2`, the inhibition was 9.7%.
For `Cc1[nH]n(-c2ccc([N+](=O)[O-])cc2)c(=O)c1C=NCCN1CCN(C(=O)c2ccccc2F)CC1`, the inhibition was 16.8%.
The value for `O=C(NCc1ccccc1)C1C(=O)N(Cc2ccccc2)C(=O)C1C1(O)CCCC1` (centres undefined) was 33.6%; that for `O=C(Nc1nc2ccc(S(=O)(=O)N3CCCC3)cc2s1)C1CCCO1` (centres undefined) was 46.1%; that for `COc1cc(C(=O)NC(=S)NCc2ccco2)cc(OC)c1OC` was 18.9%.
Take `COc1cc(=O)[nH]c(=O)n1C(=O)Cc1ccccc1`: the inhibition is 11.7%.
As for `CCC(=O)Nc1ccc(C(=O)CSc2nnc(CNc3ccc(Cl)cc3)o2)cc1OC`, the figure is -44.6%; as for `Cc1cc2c(c(=O)n1Cc1ccco1)C(c1ccccc1)C(C#N)=C(N)O2` (centres undefined), 1.2%; as for `O=[N+]([O-])c1ccc(N2CCN(S(=O)(=O)c3ccc4ccccc4c3)CC2)cc1NCc1ccco1`, 27.8%.
As for `O=C(c1ccco1)N1CCN(c2cccc(Cl)c2)CC1`, the figure is 17.6%.
As for `CCOc1ccc(N(CC(=O)OC)S(=O)(=O)c2c(C)noc2C)cc1`, the figure is 24.4%; as for `CCc1ccccc1NC(=O)/C(=C/c1ccccc1)c1ccccc1`, 16.4%; as for `Cc1cccc(C(=O)NCCCN2CCCC2=O)c1`, -4%.
For the compound `CC(C)CC[n+]1ccn(C2=C([O-])c3ccccc3C(=O)/C2=N\S(=O)(=O)c2ccccc2)c1`, the inhibition is 40.4%.
As for `Cn1c(NN)nc2sc3c(c2c1=O)CCC3`, the figure is 68.1% (active); as for `Cc1c(Br)c([N+](=O)[O-])nn1C(C)C(=O)Nc1nccs1` (centres undefined), 73.2% (active).
As to `CCC(c1nnnn1Cc1ccco1)N(CCc1ccccc1)Cc1cc2ccc(OC)cc2[nH]c1=O` (centres undefined), the inhibition was 91.9% (active).
As for `COc1ccc(/C=N/Nc2nc3ccccc3c(=O)[nH]2)cc1`, the figure is 9.9%.
As for `COc1cc(OC)c(C(=O)NC2CC(C)(C)NC(C)(C)C2)cc1OC`, the figure is -0.9%.
